From paper PMC8384837, “Expanding the binding specificity for RNA recognition by a PUF domain” come the findings set out here.

Holding throughout (assay): yeast three-hybrid, YBZ-1, SC-Leu-His + 0.5 mM 3-AT, 4 days
Holding throughout (settings): tags: N-Gal4 AD-HA kept; label: inside an RPR1-promoter hybrid RNA with tandem MS2 sites; ssRNA

The target in experiment [1] is PUM1 PUF domain R3-FRM (Homo sapiens, UniProt Q14671 828-1176, C935F;Q939M). Summed up: (§1)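 Pumilio-1 PUF domain libraries, randomized at the three base-contacting residues of each repeat, were co-expressed with matching RNA elements from a centromeric plasmid in strain YBZ-1, which carries a LexA–MS2 coat fusion and a HIS3 reporter. Transformants grew for four days on SC-Leu (input) or on SC-Leu-His + 0.5 mM 3-AT (selection), and the repeat regions were PCR-amplified and Illumina-sequenced. The interaction score is the log change in variant frequency from input to selection. That logarithm is base 2, with a pseudocount of 1 where a variant was absent.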

The target in experiment [2] is PUM1 PUF domain R3-RQW (Homo sapiens, UniProt Q14671 828-1176, C935R;R936Q;Q939W). A digest of the protocol: as §1
Experiment [3] deals with PUM1 PUF domain R4-QHK (Homo sapiens, UniProt Q14671 828-1176, N971Q;Q975K). Summed up:
as §1

Experiment [4] concerns the target PUM1 PUF domain R4-PHC (Homo sapiens, UniProt Q14671 828-1176, N971P;Q975C). Summed up:
as §1

The target of experiment [5] is PUM1 PUF domain R5-SGG (Homo sapiens, UniProt Q14671 828-1176, C1007S;R1008G;Q1011G). A digest of the protocol:
as §1

Experiment [6] concerns the target PUM1 PUF domain R5-FRL (Homo sapiens, UniProt Q14671 828-1176, C1007F;Q1011L). A digest of the protocol:
as §1

The target in experiment [7] is PUM1 PUF domain R1-RVM (Homo sapiens, UniProt Q14671 828-1176, S863R;R864V;Q867M). A digest of the protocol: as §1
Experiment [8] addresses PUM1 PUF domain R5-DFL (Homo sapiens, UniProt Q14671 828-1176, C1007D;R1008F;Q1011L). Summed up:
as §1

Experiment [9] addresses PUM1 PUF domain R4-CLQ (Homo sapiens, UniProt Q14671 828-1176, N971C;H972L). A digest of the protocol: as §1
The target of experiment [10] is PUM1 PUF domain R5-RAR (Homo sapiens, UniProt Q14671 828-1176, C1007R;R1008A;Q1011R). Summed up: as §1
For experiment [11], the target named is T1, PUM1 PUF domain R6-HFL (Homo sapiens, UniProt Q14671 828-1176, N1043H;Y1044F;Q1047L).
T1 sequence: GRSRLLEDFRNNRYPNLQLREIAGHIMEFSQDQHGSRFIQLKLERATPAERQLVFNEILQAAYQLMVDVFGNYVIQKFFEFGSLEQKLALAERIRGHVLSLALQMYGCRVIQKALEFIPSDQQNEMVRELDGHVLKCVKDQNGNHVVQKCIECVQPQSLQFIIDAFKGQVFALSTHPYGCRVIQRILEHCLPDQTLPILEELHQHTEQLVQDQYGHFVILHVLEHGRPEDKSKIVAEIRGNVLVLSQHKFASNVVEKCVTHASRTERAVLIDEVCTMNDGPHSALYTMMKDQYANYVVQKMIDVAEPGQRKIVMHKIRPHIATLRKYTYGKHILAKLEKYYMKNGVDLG
A digest of the protocol:
as §1

In experiment [12] the target is PUM1 PUF domain R7-GQR (Homo sapiens, UniProt Q14671 828-1176, S1079G;N1080Q;E1083R). Summed up:
as §1

The target in experiment [13] is PUM1 PUF domain R7-EFR (Homo sapiens, UniProt Q14671 828-1176, S1079E;N1080F;E1083R). Summed up: as §1
Experiment [14] deals with PUM1 PUF domain R4-FAA (Homo sapiens, UniProt Q14671 828-1176, N971F;H972A;Q975A). Summed up:
as §1

Experiment [15] deals with PUM1 PUF domain R5-RQL (Homo sapiens, UniProt Q14671 828-1176, C1007R;R1008Q;Q1011L). A digest of the protocol:
as §1

The target of experiment [16] is PUM1 PUF domain R5-HNR (Homo sapiens, UniProt Q14671 828-1176, C1007H;R1008N;Q1011R). Summed up:
as §1

Experiment [17] deals with PUM1 PUF domain R1-RCV (Homo sapiens, UniProt Q14671 828-1176, S863R;R864C;Q867V). A digest of the protocol:
as §1

The target of experiment [18] is PUM1 PUF domain R1-KLE (Homo sapiens, UniProt Q14671 828-1176, S863K;R864L;Q867E). Summed up: as §1
In experiment [19] the target is PUM1 PUF domain R3-FCV (Homo sapiens, UniProt Q14671 828-1176, C935F;R936C;Q939V). Summed up:
as §1

The target in experiment [20] is PUM1 PUF domain R1-SPE (Homo sapiens, UniProt Q14671 828-1176, R864P;Q867E). Summed up: as §1

For the sequence “GGCUAGAACUAGUGGAUCCCCCGGCGCCCGGCGGCUCGAGCCCGGGUAAGUGUAAUUAGUCUGCAUGCCGCCGGGCGCCAUGCCUGCAGGUCGACUCUAGAAAACAUG”, the binding signal in experiment [1] was 0.74 log2 enrichment (interaction score); in [2] it was 2.52 log2 enrichment (interaction score).
For “GGCUAGAACUAGUGGAUCCCCCGGCGCCCGGCGGCUCGAGCCCGGGUAAGUGUACAUAGUCUGCAUGCCGCCGGGCGCCAUGCCUGCAGGUCGACUCUAGAAAACAUG”, the binding signal in experiment [3] was 3.41 log2 enrichment (interaction score); in experiment [4] it was 3.16 log2 enrichment (interaction score).
With “GGCUAGAACUAGUGGAUCCCCCGGCGCCCGGCGGCUCGAGCCCGGGUAAGUGUGAAUAGUCUGCAUGCCGCCGGGCGCCAUGCCUGCAGGUCGACUCUAGAAAACAUG”, the binding signal was 3.53 log2 enrichment (interaction score) in [5] and 0.24 log2 enrichment (interaction score) in experiment [6].
Consider “GGCUAGAACUAGUGGAUCCCCCGGCGCCCGGCGGCUCGAGCCCGGGUAAGUGUAAAUGGUCUGCAUGCCGCCGGGCGCCAUGCCUGCAGGUCGACUCUAGAAAACAUG”, for which, in experiment [7], the binding signal is 1.04 log2 enrichment (interaction score).
Consider “GGCUAGAACUAGUGGAUCCCCCGGCGCCCGGCGGCUCGAGCCCGGGUAAGUGUAAAUAGUCUGCAUGCCGCCGGGCGCCAUGCCUGCAGGUCGACUCUAGAAAACAUG”, for which the binding signal is 3.51 log2 enrichment (interaction score) in [8]; 3.83 log2 enrichment (interaction score) in experiment [9]; 0.57 log2 enrichment (interaction score) in [10]; 2.57 log2 enrichment (interaction score) in experiment [11]; 1.49 log2 enrichment (interaction score) in experiment [6].
On to “GGCUAGAACUAGUGGAUCCCCCGGCGCCCGGCGGCUCGAGCCCGGGUAAGUUUAAAUAGUCUGCAUGCCGCCGGGCGCCAUGCCUGCAGGUCGACUCUAGAAAACAUG”, for which the results for the binding signal in experiment [12] and in [13] were 2.78 log2 enrichment (interaction score) and 2.09 log2 enrichment (interaction score), respectively.
For the sequence “GGCUAGAACUAGUGGAUCCCCCGGCGCCCGGCGGCUCGAGCCCGGGUAAGUGUAUAUAGUCUGCAUGCCGCCGGGCGCCAUGCCUGCAGGUCGACUCUAGAAAACAUG”, the binding signal was 2.2 log2 enrichment (interaction score) in [14] and 4.13 log2 enrichment (interaction score) in [4].
With “GGCUAGAACUAGUGGAUCCCCCGGCGCCCGGCGGCUCGAGCCCGGGUAAGUGUCAAUAGUCUGCAUGCCGCCGGGCGCCAUGCCUGCAGGUCGACUCUAGAAAACAUG”, the values for the binding signal in experiment [10], in experiment [15] and in experiment [6] were 3.66 log2 enrichment (interaction score), 2.74 log2 enrichment (interaction score) and 2.63 log2 enrichment (interaction score), respectively.
Take “GGCUAGAACUAGUGGAUCCCCCGGCGCCCGGCGGCUCGAGCCCGGGUAAGUGUUAAUAGUCUGCAUGCCGCCGGGCGCCAUGCCUGCAGGUCGACUCUAGAAAACAUG”: the binding signal in experiment [16] was 4.6 log2 enrichment (interaction score); in [10], 2.31 log2 enrichment (interaction score); in experiment [6], 1.67 log2 enrichment (interaction score).
With “GGCUAGAACUAGUGGAUCCCCCGGCGCCCGGCGGCUCGAGCCCGGGUAAGUGUAAAUCGUCUGCAUGCCGCCGGGCGCCAUGCCUGCAGGUCGACUCUAGAAAACAUG”, the values for the binding signal in experiment [7], in experiment [17] and in [18] were 3.24 log2 enrichment (interaction score), 3.67 log2 enrichment (interaction score) and 3.36 log2 enrichment (interaction score), respectively.
With “GGCUAGAACUAGUGGAUCCCCCGGCGCCCGGCGGCUCGAGCCCGGGUAAGUGUAAGUAGUCUGCAUGCCGCCGGGCGCCAUGCCUGCAGGUCGACUCUAGAAAACAUG”, the values for the binding signal in experiment [19] and in [1] were 4.56 log2 enrichment (interaction score) and 5.33 log2 enrichment (interaction score), respectively.
For “GGCUAGAACUAGUGGAUCCCCCGGCGCCCGGCGGCUCGAGCCCGGGUAAGUCUAAAUAGUCUGCAUGCCGCCGGGCGCCAUGCCUGCAGGUCGACUCUAGAAAACAUG”, the binding signal in [13] is 2.21 log2 enrichment (interaction score).
As for “GGCUAGAACUAGUGGAUCCCCCGGCGCCCGGCGGCUCGAGCCCGGGUAAGUGUAAAUUGUCUGCAUGCCGCCGGGCGCCAUGCCUGCAGGUCGACUCUAGAAAACAUG”, the binding signal in experiment [20] was 2.78 log2 enrichment (interaction score); in experiment [7], 2.87 log2 enrichment (interaction score); in experiment [17], 1.82 log2 enrichment (interaction score); in experiment [18], 4.05 log2 enrichment (interaction score).
